Screens (PubChem BioAssay)
Rpn11 inh – blocks the human proteasome subunit Rpn11; O00487; human 26S proteasome, Ub4-pepOG fluorescence polarization; 20S core pre-blocked with epoxomicin; inhibition, % at 20 µM; 360,000 tested, 0.59% active; AID 588493;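 active = inhibition at 20 µM, scaled to each plate's controls, above about 33%, limit read from the data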
Target sequence (O00487 whole entry, looked up): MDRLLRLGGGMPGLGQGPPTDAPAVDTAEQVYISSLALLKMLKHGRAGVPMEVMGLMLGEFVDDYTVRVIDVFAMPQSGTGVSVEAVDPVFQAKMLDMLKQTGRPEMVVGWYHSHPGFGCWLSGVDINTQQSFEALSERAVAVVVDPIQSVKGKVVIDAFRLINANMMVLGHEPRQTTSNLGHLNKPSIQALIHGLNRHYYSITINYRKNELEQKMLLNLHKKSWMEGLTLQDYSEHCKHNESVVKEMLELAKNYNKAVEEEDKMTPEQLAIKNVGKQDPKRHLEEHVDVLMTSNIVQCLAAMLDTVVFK
PP1 inh – PP1-alpha (human) inhibition in PP5 counter-screen | P62136 | purified PP1alpha, OMFP fluorescence | inhibition, % at 6.7 µM | 320,000 tested, 0.9% active | AID 2235;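 active = inhibition above the mean inhibition of all tested compounds plus 3 SD, computed separately for each screening campaign, cut at about 15% in these data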
Target sequence (P62136 whole entry, looked up): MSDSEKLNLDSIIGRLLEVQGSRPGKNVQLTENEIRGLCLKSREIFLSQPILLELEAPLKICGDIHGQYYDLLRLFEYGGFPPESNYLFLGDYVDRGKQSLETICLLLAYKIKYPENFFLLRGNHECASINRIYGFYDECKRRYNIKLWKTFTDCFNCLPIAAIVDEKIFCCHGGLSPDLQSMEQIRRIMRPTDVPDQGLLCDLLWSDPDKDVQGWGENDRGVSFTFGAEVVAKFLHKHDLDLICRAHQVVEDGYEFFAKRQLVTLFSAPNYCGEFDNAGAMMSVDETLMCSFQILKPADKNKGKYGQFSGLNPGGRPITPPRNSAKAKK
NadD inh – NadD (S. aureus) enzyme inhibition. inhibition, % at 20 µM. purified NadD enzyme, colorimetric absorbance read-out. AID 602399. 360,000 tested, 0.78% active; in the data active = inhibition above about 26%
PREPL inh – inhibitors of human prolyl oligopeptidase-like enzyme PREPL. Q4J6C6. recombinant PREPL, fluorescence polarization activity-based probe. inhibition, % at 5.96 µM. 320,000 tested, 0.68% active; in the data active = inhibition above about 43%;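 note: 0% = enzyme with DMSO and 100% = wells lacking enzyme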
PP5 inh – blocks human protein phosphatase 5 activity; AID 1987; inhibition, % at 6.7 µM; P53041; purified PP5c, OMFP substrate fluorescence; 320,000 tested, 0.18% active;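 active = inhibition above the campaign's mean inhibition across all tested compounds plus 3 SD, cut at about 9.5% in these data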;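 note: 0% = DMSO only and 100% = 100 µM cantharidin control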
PP5 inh confirm – confirmation of human PP5 phosphatase inhibitors; shares compounds with PP5 inh; Purified PP5, fluorogenic phosphatase substrate, fluorescence; inhibition, % at 6.7 µM; 460 tested, 22% active; in the data active = inhibition above about 9.5%
PP1 inh counter – inhibits human PP1 phosphatase in PP5 counter-screen; 460 tested, 4% active; inhibition, % at 6.7 µM; PP1 enzyme, fluorescent phosphatase substrate; AID 2355; shares compounds with PP5 inh; in the data active = inhibition above about 16%
An asterisk follows results filed as active; / = not tested or not shown. An excerpt weighted towards active compounds, which were near 2.4% of everything screened.

SMILES	Rpn11 inh	PP1 inh	NadD inh	PREPL inh	PP5 inh	PP5 inh confirm	PP1 inh counter
CCOC(=O)/C=c1\s/c(=C\c2ccc(C)cc2)c(=O)n1CC(=O)NCc1ccco1	5.9	0.1	-0.4	-10.0	0.2	/	/
O=C(O)C1C2C=CC(C2)C1C(=O)Nc1ccc2c(c1)OCCO2 (centres undefined)	-3.5	0.6	1.9	-0.7	-0.2	/	/
CCC(CC)C(=O)c1c[nH]c(C(=O)NCc2ccco2)c1	1.3	-1.1	-2.7	7.0	-0.2	/	/
N#Cc1cccc(NC(=O)c2cc(C3CCCCN3S(=O)(=O)c3ccccc3)on2)c1 (centres undefined)	3.0	/	-2.9	/	/	/	/
COCCn1c(N)c(C(=O)NCC2CCCO2)c2nc3ccccc3nc21 (centres undefined)	6.0	4.1	0.2	37.1	13.4*	15.1*	-3.6
Nc1ccc(-c2nc3ccc([N+](=O)[O-])cc3[nH]2)cc1	-0.8	-1.3	2.4	17.8	11.8*	-5.3	-3.6
Cc1nc2ccc(C(=O)NCCCn3ccnc3)cn2c1N(C)CC1CCCCC1	-1.9	/	-2.5	/	/	/	/
CC1(NC(=O)CCc2nc3sc4c(c3c(=O)[nH]2)CCCC4)CCS(=O)(=O)C1 (centres undefined)	35.4	-22.1	3.6	-2.8	10.3*	-4.0	-2.1
O=c1[nH]c(=S)[nH]c2c1[C@H](CCc1cccc(Cl)c1)O[C@H](C1CC1)C2	/	/	13.9	/	/	/	/
O=C(O)C1C2C=CC(O2)C1C(=O)Nc1ccc2c(c1)OCCO2 (centres undefined)	/	6.8	/	1.4	15.3*	0.8	10.1
O=C(Cc1ccc(S(=O)(=O)N2CCOCC2)s1)Nc1cc(C(F)(F)F)cc(C(F)(F)F)c1	5.5	6.7	-8.1	10.4	9.7*	13.2*	8.6
O=c1c2cc(N3CCOCC3)ccc2[nH]c(=S)n1Cc1ccco1	-12.2	9.1	13.9	21.8	10.4*	-3.0	-1.5
CC(=O)Nc1c(C(=O)c2ccc(F)cc2)oc2ccccc12	-1.4	0.6	-2.7	-19.0	1.8	/	/
O=C(Nc1ccccc1C(=O)N1CCOCC1)C1CC(=O)N(C2CCCC2)C1 (centres undefined)	-5.1	1.0	-6.2	5.6	13.5*	-2.9	-3.7
CC(C)OC(=O)c1cc(NC(=O)C2C3C=CC(O3)C2C(=O)O)cc(C(=O)OC(C)C)c1 (centres undefined)	0.6	8.2	-2.2	9.4	30.6*	-3.6	3.4
CCCOC(=O)c1ccc(NC(=O)C2C3C=CC(O3)C2C(=O)O)cc1 (centres undefined)	0.2	0.8	-3.2	2.4	20.6*	-0.3	-0.2
CC1(C)CC(=O)C2=C(C1)c1c(ccc3ccccc13)NC2c1ccc(OCC(=O)O)cc1 (centres undefined)	-8.5	-2.0	3.5	-4.5	9.8*	-1.8	1.2
COCCn1c(N)c(C(=O)NCc2cccs2)c2nc3ccccc3nc21	8.3	0.2	-4.1	21.0	10.7*	5.1	3.9
Cc1cc(C)nc(NC(=NCCc2c[nH]c3ccccc23)NC(=O)Nc2ccccc2)n1	-9.0	-2.3	18.8	22.6	3.5	/	/
CCCCCCOc1ccc(C(=O)n2cnc(N)n2)cc1	-2.1	7.0	9.8	71.6*	12.1*	3.0	7.5
Nc1cc(Cl)ccc1N1CCCC1	-4.9	2.9	0.8	15.3	-1.7	/	/
COc1ccc(C2C3=C(CC(C)(C)CC3=O)Oc3ncn(Cc4ccccc4)c(=N)c32)cc1 (centres undefined)	-5.8	4.4	2.8	-9.8	10.9*	-2.6	-3.2
COc1cc(/C=C2/SC(=S)N(CCC(=O)Nc3ccccc3)C2=O)cc(OC)c1OC	33.8	0.8	3.4	9.7	-0.5	/	/
CC1(c2nnc(Cc3ccccc3)o2)CC(c2c(Cl)cccc2Cl)=NO1 (centres undefined)	1.9	5.7	-3.0	-29.9	2.6	/	/
COc1cc(/C=C2/C(=O)N(c3ccc([N+](=O)[O-])cc3)N=C2N2CCOCC2)ccc1O	12.4	-1.5	-2.1	14.0	16.0*	2.0	-2.3
SMILES	Rpn11 inh	PP1 inh	NadD inh	PREPL inh	PP5 inh	PP5 inh confirm	PP1 inh counter
NNC(=O)CCc1ccc(S(=O)(=O)N2CCOCC2)cc1	-3.7	-3.0	-3.5	10.7	11.5*	-1.1	-1.4
Cc1cc(C)c(S(=O)(=O)/N=C2/C=C(Sc3ncn[nH]3)C(=O)c3ccccc32)cc1C	27.7	-0.1	90.5*	14.8	11.4*	32.4*	11.8
COc1cccc(NC(=O)C2C3C=CC(O3)C2C(=O)O)c1 (centres undefined)	1.1	5.1	1.9	23.8	24.1*	2.2	17.7*
CC(=O)c1ccc(NC(=O)C2C3C=CC(O3)C2C(=O)O)cc1 (centres undefined)	-2.2	3.7	-4.8	15.3	24.0*	2.9	8.2
O=C(/C=C/c1ccc(OCCCF)cc1)NCc1cccc(Cl)c1	1.1	2.7	1.4	-2.9	1.5	/	/
COc1ccc(C2=NN(C(=O)CN3CCCCC3)C(c3ccc(OC)cc3)C2)cc1 (centres undefined)	5.3	-0.3	-0.6	3.1	16.5*	-2.8	-4.5
COc1ccc(Oc2ccc3c(C(F)(F)F)cc(C(F)(F)F)nc3n2)cc1	-3.9	0.1	-0.5	14.9	15.6*	3.0	1.5
NS(=O)(=O)c1ccc(Nc2nc3ccccc3nc2NS(=O)(=O)c2cccc([N+](=O)[O-])c2)cc1	0.6	7.2	4.1	7.9	10.9*	6.5	13.5
Cc1ccc(NC(=O)CSCC(=O)Nc2cc(Cl)ccc2N2CCOCC2)cc1	-5.3	-7.8	-3.4	-4.6	1.2	/	/
Cc1cc(Br)ccc1N=C1NC(=O)CS1	-0.2	-2.3	-3.1	17.4	1.2	/	/
O=C1/C(=C/c2ccccn2)SC(=S)N1c1ccc(O)cc1	-2.8	2.5	-0.3	2.8	1.8	/	/
CCCCC(=O)Nc1ccnc(-c2cccnc2)n1	-3.8	1.6	-2.2	2.6	1.2	/	/
C[C@@H]1CCCCCCCCC(=O)OCCN1C(=O)OC(C)(C)C	0.4	-1.9	-4.8	-1.6	-1.4	/	/
CCN1C(=O)[C@H]2[C@@H](c3ccc(C)cc3)N3C(=O)N(c4ccccc4)C(=O)[C@@]3(C)[C@H]2C1=O	-4.5	-0.8	0.4	1.8	1.6	/	/
COC(=O)c1ccc(OCCOCCOc2cccc3ccc(C)nc23)cc1	0.6	-1.9	2.3	9.0	0.2	/	/
CC(=O)O[C@H]1[C@H](O)[C@H](Oc2c(O)c(C)c3c4c2[C@@H](C)CC[C@@H]4[C@@H](C)C[C@H]3C=C(C)C)O[C@@H](C)[C@H]1O	0.9	/	-5.9	5.7	/	/	/
COc1ccc(CCC(=O)Nc2nnc(C(C)(C)C)s2)cc1	-5.0	-0.4	-8.6	-2.8	12.6*	-0.2	-1.2
O=C(O)[C@@H](O)[C@H](O)C(=O)O	-0.2	2.0	1.7	-5.1	10.6*	7.0	0.3
O=C(NNC(=O)c1ccc[nH]1)Nc1cc(Cl)cc(Cl)c1	3.4	8.1	-6.9	-10.7	15.8*	-2.9	-8.2
